Results on 27 molecules are retold here after PubChem BioAssay (Tox21).

Each structure is given as a SMILES string. Unmarked numbers belong to inactive results. Results filed as inconclusive are left out. Calls of active or inactive are those of the source. Unless noted, calls come from the whole dose curve.

Assay [1] is described as follows: qHTS assay to identify small molecule agonists of the sonic hedgehog signaling (Shh) pathway (AID 1259368).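 For activity change: NIH/3T3-derived 3T3Gli1-Luc cells carrying a stable Gli1-driven firefly luciferase reporter; series mostly up to about 92 µM.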 Note: nearly all actives have a fitted effect of over 15% in size. Note: potency is the fitted concentration of half-maximal effect. An outline of the steps:
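Stable NIH/3T3 Gli1-Luc reporter clone; 24 hr cpd exposure after a 4 hr settling period; luminescence endpoint.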
A general note: In qHTS, concentration-response curves come from the screen itself.

The nature of assay [2]: qHTS assay to identify small molecule antagonists of the sonic hedgehog signaling (Shh) pathway (AID 1259369). Note: nearly all actives have a fitted effect of over 45% in size. Note: potency is the fitted concentration of half-maximal effect. An outline of the steps: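 Gli1 transcriptional reporter (firefly Luc) in NIH/3T3 background, conditioned-medium activated. 24hr exposure, luminescence endpoint.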
The target in assay [3] is Estrogen receptor beta (Homo sapiens) (UniProt Q92731). In words: qHTS assay to identify small molecule agonists of the estrogen receptor beta (ER-beta) signaling pathway (AID 1259377; active = well fitted activation curve with a large enough effect in the signal ratio in the repeat runs, not every such curve was filed as active; the % refers to the signal ratio). An outline of the steps: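 A UAS-controlled beta-lactamase reporter in ER-beta-UAS-bla HEK293T cells reports receptor activation. Compounds act for 16 hr at 37C in 2% charcoal-stripped serum, and a FRET substrate is read by fluorescence after 2 hours.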
Sequence of Estrogen receptor beta (Homo sapiens) (Q92731 whole entry, looked up): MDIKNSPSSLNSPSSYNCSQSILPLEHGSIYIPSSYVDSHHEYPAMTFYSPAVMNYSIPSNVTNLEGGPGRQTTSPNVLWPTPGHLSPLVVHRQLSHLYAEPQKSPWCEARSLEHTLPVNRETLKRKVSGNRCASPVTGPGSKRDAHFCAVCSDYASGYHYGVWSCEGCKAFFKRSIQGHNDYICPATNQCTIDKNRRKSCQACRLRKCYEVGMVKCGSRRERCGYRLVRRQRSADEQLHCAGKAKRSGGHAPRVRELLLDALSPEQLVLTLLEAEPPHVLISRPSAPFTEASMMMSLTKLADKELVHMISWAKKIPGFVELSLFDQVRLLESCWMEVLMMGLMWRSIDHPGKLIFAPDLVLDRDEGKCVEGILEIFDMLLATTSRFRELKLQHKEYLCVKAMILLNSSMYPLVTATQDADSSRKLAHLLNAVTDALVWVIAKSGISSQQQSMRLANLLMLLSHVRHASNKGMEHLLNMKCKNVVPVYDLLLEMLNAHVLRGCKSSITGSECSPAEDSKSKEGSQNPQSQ

Assay [4] in a line: qHTS assay to identify small molecule agonists of the androgen receptor (AR) signaling pathway in the presence of an antagonist - cell viability counter screen (AID 1259379; active = well fitted curve in the direction sought with a large enough effect in the repeat runs; an effect the other way counts as inactive or inconclusive; note: nearly all actives have a fitted effect of over 25% in size; note: potency is the fitted concentration of half-maximal effect). An outline of the steps: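 Counter screen for cell viability run in parallel with the AR agonist-mode luciferase assay. MDA-kb2 cells were co-treated with nilutamide (3.0uM final) and compounds, then incubated 16 hr at 37C, and CellTiter-Fluor fluorescence was measured.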

Assay [5] in a line: qHTS assay to identify small molecule agonists of the estrogen receptor beta (ER-beta) signaling pathway - cell viability counter screen (AID 1259380; active = well fitted curve in the direction sought with a large enough effect in the repeat runs; an effect the other way counts as inactive or inconclusive; note: nearly all actives have a fitted effect of over 30% in size; note: potency is the fitted concentration of half-maximal effect). The essentials: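 In this qHTS counter screen, HEK293T cells carrying an ER-beta/UAS beta-lactamase reporter, grown in 2% charcoal-stripped FBS, received compound for 16 hr; ATP-based CellTiter-Glo luminescence was then read after 30 min at room temperature.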

In assay [6] the target is Androgen receptor (Homo sapiens) (UniProt P10275). In words: qHTS assay to identify small molecule agonists of the androgen receptor (AR) signaling pathway in the presence of an antagonist (AID 1259381). Note: nearly all actives have a fitted effect of over 15% in size. Note: potency is the fitted concentration of half-maximal effect. The essentials: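 AR antagonist background: nilutamide 3.0uM final. Cell line: MDA-kb2, MMTV-driven luciferase, responsive to both AR and GR. Exposure 16hr, 37C, no CO2; ONE-Glo luminescence.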
Sequence of Androgen receptor (Homo sapiens) (P10275 whole entry, looked up): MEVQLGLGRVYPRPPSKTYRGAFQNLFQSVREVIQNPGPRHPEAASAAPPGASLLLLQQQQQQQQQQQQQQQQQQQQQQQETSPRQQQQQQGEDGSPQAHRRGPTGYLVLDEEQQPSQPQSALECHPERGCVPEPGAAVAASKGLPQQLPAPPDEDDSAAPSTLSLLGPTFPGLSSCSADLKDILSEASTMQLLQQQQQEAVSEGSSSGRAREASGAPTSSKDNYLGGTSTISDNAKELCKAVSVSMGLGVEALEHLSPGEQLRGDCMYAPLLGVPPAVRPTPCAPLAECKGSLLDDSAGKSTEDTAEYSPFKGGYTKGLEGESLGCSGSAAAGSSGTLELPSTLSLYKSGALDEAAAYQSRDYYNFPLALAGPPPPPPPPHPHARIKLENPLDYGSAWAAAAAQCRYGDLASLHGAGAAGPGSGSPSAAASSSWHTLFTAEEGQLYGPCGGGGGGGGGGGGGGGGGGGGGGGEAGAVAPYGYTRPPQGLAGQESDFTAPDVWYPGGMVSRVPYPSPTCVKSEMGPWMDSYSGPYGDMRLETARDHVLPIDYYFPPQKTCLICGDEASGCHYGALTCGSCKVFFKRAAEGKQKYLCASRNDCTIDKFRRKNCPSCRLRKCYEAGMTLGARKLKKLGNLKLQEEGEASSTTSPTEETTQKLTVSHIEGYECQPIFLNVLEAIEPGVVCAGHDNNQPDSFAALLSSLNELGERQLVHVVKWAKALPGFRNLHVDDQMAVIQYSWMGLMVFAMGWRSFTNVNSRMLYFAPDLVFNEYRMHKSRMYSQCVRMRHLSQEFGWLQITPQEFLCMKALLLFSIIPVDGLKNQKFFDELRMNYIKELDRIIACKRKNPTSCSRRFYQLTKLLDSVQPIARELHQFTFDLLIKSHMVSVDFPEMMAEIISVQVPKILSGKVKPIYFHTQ

Assay [7] is described as follows: qHTS assay to identify small molecule antagonists of the estrogen receptor beta (ER-beta) signaling pathway - cell viability counter screen (AID 1259382; active = well fitted curve in the direction sought with a large enough effect in the repeat runs; an effect the other way counts as inactive or inconclusive;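 note: HEK293T cells carrying ER-beta-UAS-bla reporter stimulated with estradiol; series mostly up to about 92 µM; nearly all actives have a fitted effect of over 55% in size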). An outline of the steps: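 HEK293T ER-beta-UAS-bla, 2% charcoal-stripped FBS; compounds + 1nM E2 16 hr 37C; CellTiter-Glo luminescence, 30 min RT.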
Assay [8] can be described thus: qHTS assay to identify small molecule agonists or antagonists of the thyroid stimulating hormone receptor (TSHR) signaling pathway - wild type cell line counter screen (AID 1259384). An outline of the steps:
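Counter screen in untransfected Hek293: compounds (15-point titration, triplicate) plus phosphodiesterase inhibitor Ro20-1724 added after 18 h plating; 30 min RT. Intracellular cAMP via competitive d2/cryptate immunoassay, 1 h incubation.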

Assay [9] addresses Estrogen receptor beta (Homo sapiens) (UniProt Q92731). In words: qHTS assay to identify small molecule antagonists of the estrogen receptor beta (ER-beta) signaling pathway (AID 1259378; active = well fitted inhibition curve with a large enough effect in the signal ratio in the repeat runs, not every such curve was filed as active; the % refers to the signal ratio). The essentials:
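Antagonist mode: compounds added to beta-lactamase reporter HEK293T ER-beta-UAS cells stimulated with E2 (1nM final), 16 hr at 37C. LiveBLAzer B/G FRET substrate, 2 hours room temperature, fluorescence read-out.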

Assay [10] has as its target Estrogen receptor (Homo sapiens) (UniProt P03372). Briefly: qHTS assay to identify small molecule agonists of the estrogen receptor alpha (ER-alpha) signaling pathway in the presence of an antagonist (AID 1259383). Note: top concentration of the series differs between compounds; nearly all actives have a fitted effect of over 15% in size. An outline of the steps: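 ER-alpha agonism measured under antagonist challenge: 10.0nM ICI-182,780 (final) plus compound, 15 concentrations, 22hr, VM7Luc4E2 ERE-luciferase cells. Read by luminescence.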
% is set by controls: 0 for no effect and ±100 for the full control effect.

Sequence of Estrogen receptor (Homo sapiens) (P03372 whole entry, looked up): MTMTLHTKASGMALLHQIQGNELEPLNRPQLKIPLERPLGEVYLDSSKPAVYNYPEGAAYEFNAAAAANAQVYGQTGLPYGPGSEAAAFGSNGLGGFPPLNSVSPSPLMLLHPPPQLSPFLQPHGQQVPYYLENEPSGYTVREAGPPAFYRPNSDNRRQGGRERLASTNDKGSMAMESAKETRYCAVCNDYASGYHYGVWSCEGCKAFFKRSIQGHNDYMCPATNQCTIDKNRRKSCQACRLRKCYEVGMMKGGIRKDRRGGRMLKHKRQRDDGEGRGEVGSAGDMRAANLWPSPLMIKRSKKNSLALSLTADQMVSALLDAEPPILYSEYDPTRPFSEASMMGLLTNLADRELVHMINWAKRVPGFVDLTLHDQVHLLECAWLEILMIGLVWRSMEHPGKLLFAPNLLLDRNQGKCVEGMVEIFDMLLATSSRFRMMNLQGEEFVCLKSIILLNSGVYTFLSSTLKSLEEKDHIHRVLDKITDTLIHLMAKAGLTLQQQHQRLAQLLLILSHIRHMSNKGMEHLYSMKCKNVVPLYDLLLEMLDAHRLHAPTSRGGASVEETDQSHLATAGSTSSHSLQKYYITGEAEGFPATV

Take `CCC(=O)O[C@]1(C(=O)COC)[C@@H](C)C[C@H]2[C@@H]3CCC4=CC(=O)C=C[C@]4(C)C3(F)[C@@H](O)C[C@@]21C` (stereo not given in full): the Potency in assay [1] was 13.3 µM (active); in [6] it was 0.006 µM (active). Moreover, the Potency entry in assay [2], in assay [3], in [4], in assay [5] and in assay [7] was “inactive” throughout. Further, in [8], the molecule was classed as inactive.
Take `CCCCCCCCCCCC(=O)OCC`: the Potency entry in [1], in [2], in [3], in assay [9], in assay [4] and in [5] was “inactive” throughout. Moreover, in assay [10], the Potency result is “inactive”. Besides, the molecule was classed as inactive in assay [8].
As for `CC1=CC(=C(c2ccc(N)cc2)c2ccc(N)cc2)C=CC1=N`, in [1], the activity change was -2.79% [at 8.39 µM, hits give high values]. Moreover, the activity change, negative = inhibition in assay [2] was -22.7% [at 8.39 µM]. In addition, the activation in [3] was -6.24% [at 8.39 µM]; in assay [10], 0.281% [at 8.39 µM]. Besides, the Potency in [4] is 3.1 µM (active).
With `Nc1ncnc2c1ncn2[C@@H]1O[C@H](CO)[C@@H](O)[C@H]1O`, the Potency result in assay [1], in [2], in assay [3], in assay [4], in assay [5] and in assay [7] was “inactive” in each case. The Potency entry in assay [10] is “inactive”. For the same molecule, the molecule was classed as inactive in assay [8].
For the molecule `Cc1cccc(C)c1NC(=O)CN1CCCC1`, the Potency entry in assay [1], in [2], in assay [3], in assay [9], in [4] and in assay [5] was “inactive” in each case. Moreover, the Potency result in assay [7] was “inactive”. Moreover, the outcome in assay [8] was inactive.
Regarding `CCCCCC1CCC(=O)O1` (stereo not given), the Potency entry in [1], in assay [2], in [3], in [9], in [4] and in [5] was “inactive” throughout. The Potency entry in assay [7] and in assay [10] was “inactive” throughout. For the same molecule, in assay [8], the molecule was called inactive.
For the molecule `CCCCCCOC(=O)c1ccccc1`, the Potency entry in assay [1], in assay [2], in assay [3], in assay [9], in assay [4] and in assay [10] was “inactive” each time. Further, in assay [5], the Potency is 27.3 µM (active).
With `C/C=C1\[C@H]2C=C(C)C[C@]1(N)c1ccc(=O)[nH]c1C2`, the Potency result in [1], in [2], in assay [3], in [9], in [4] and in [5] was “inactive” throughout. Besides, in assay [7], the Potency entry was “inactive”. Also, the molecule was called inactive in assay [8].
In the case of `Cc1ccc(Cl)c(OCC(O)CNC(C)(C)C)c1` (stereo not given), the Potency result in [1], in assay [2], in assay [3], in assay [9], in assay [4] and in [7] was “inactive” throughout. For the same molecule, in assay [10], the Potency result was “inactive”.
As for `CC(O)C(C)O` (stereo not given), the Potency result in assay [1], in [2], in assay [3], in [9], in assay [4] and in assay [5] was “inactive” throughout. In addition, the Potency entry in assay [7] is “inactive”. The molecule was classed as inactive in [8].
On to `COC(=O)/C=C/C(C)=C\C=C\C(C)=C\C=C\C=C(C)\C=C\C=C(C)\C=C\C(=O)O`, for which the Potency result in [1], in assay [2], in assay [3], in assay [9], in [5] and in [6] was “inactive” each time. Also, the Potency entry in assay [7] and in [10] was “inactive” in each case. In addition, the call in assay [8] was inactive.
On to `CCCCOc1ccc(N)cc1`, for which the Potency entry in assay [1], in [2], in assay [3], in assay [9], in [4] and in [5] was “inactive” throughout. The molecule was called inactive in assay [8].
Regarding `FC1(F)C(F)(F)C(F)(F)C2(F)C(F)(C1(F)F)C(F)(F)C(F)(F)C1(F)C(F)(F)C(F)(F)C(F)(F)C(F)(F)C12F` (stereo not given), the Potency entry in assay [1], in [2], in assay [3], in assay [9], in assay [4] and in assay [5] was “inactive” each time. In addition, the molecule was classed as inactive in assay [8].
Turning to `C=C[Si]1(C)O[Si](C)(C=C)O[Si](C)(C=C)O[Si](C)(C=C)O1` (stereo not given), the Potency entry in [1], in [3], in assay [9], in assay [4], in assay [5] and in assay [7] was “inactive” in each case. Besides, the Potency in [2] was 30.6 µM (active). The call in assay [8] was inactive.
As for `O=C(O)c1c2ccccc2cc2ccccc12`, the Potency entry in [1], in [2], in [3], in [9], in [5] and in [7] was “inactive” each time. Moreover, the Potency entry in assay [10] is “inactive”. Further, the call in assay [8] was inactive.
Regarding `O=C1OC(=O)C2CC=CCC12` (stereo not given), the Potency entry in assay [1], in assay [2], in [3], in assay [9], in assay [4] and in assay [5] was “inactive” each time. For the same molecule, the Potency result in assay [7] and in assay [10] was “inactive” throughout. The call in [8] was inactive.
As for `CCCN(C1CCN(C(=O)C2CCNCC2)CC1)[C@@H]1CCc2ccc(OC)cc2C1`, the Potency entry in [1], in assay [3], in [9] and in [6] was “inactive” in each case. For the same molecule, the Potency in assay [2] is 4.33 µM (active).
For the molecule `CC(CN=Cc1ccccc1O)N=Cc1ccccc1O` (stereo not given), the Potency result in assay [1], in [2], in assay [3], in assay [9], in assay [4] and in [5] was “inactive” in each case. Moreover, in [7], the Potency result is “inactive”. In addition, the molecule was classed as inactive in assay [8].
`CCC1=C(C)CN(C(=O)NCCc2ccc(S(=O)(=O)NC(=O)NC3CCC(C)CC3)cc2)C1=O` (stereo not given): the Potency entry in [1], in assay [2], in assay [3], in assay [4], in assay [6] and in [7] was “inactive” throughout. Moreover, the Potency result in assay [10] was “inactive”. Also, the molecule was called inactive in assay [8].
With `CCCCOC(=O)C(C)Oc1ccc(Oc2ccc(C(F)(F)F)cn2)cc1` (stereo not given), the Potency result in [1], in [2], in assay [3], in assay [9], in assay [4] and in assay [5] was “inactive” throughout. Moreover, the Potency entry in [7] and in assay [10] was “inactive” each time. Further, in assay [8], the call was inactive.
With `C[Si](C)(C)O[Si](C)(C)O[Si](C)(C)C`, the Potency result in [1], in [2], in assay [3], in assay [9] and in assay [4] was “inactive” each time. Moreover, the call in assay [8] was inactive.
On to `CC1=C(C)C(=O)C(C(CCCCCC(=O)O)c2ccccc2)=C(C)C1=O` (stereo not given), for which the Potency result in assay [1], in [2], in assay [3], in assay [4] and in [10] was “inactive” each time.
In the case of `CC(=O)OCC(=O)[C@@]1(O)CC[C@H]2[C@@H]3CCC4=CC(=O)C=C[C@]4(C)[C@@]3(F)[C@@H](O)C[C@@]21C`, the Potency entry in assay [1], in assay [2], in assay [3], in assay [9], in assay [4] and in assay [5] was “inactive” in each case. The Potency entry in [7] is “inactive”. The molecule was classed as inactive in assay [8].
As for `CC1(C)C(=O)NC(=O)N1CO`, the Potency result in [1], in assay [2], in assay [3], in assay [9], in assay [4] and in assay [7] was “inactive” in each case. In addition, in [10], the Potency entry was “inactive”. Besides, in assay [8], the molecule was called inactive.
Regarding `CCN(CC)CC(=O)OCC(=O)[C@@]1(O)CC[C@H]2[C@@H]3CCC4=CC(=O)CC[C@]4(C)[C@H]3[C@@H](O)C[C@@]21C`, the Potency entry in assay [1], in [2], in assay [3], in assay [4], in assay [5] and in assay [7] was “inactive” in each case. For the same molecule, in assay [10], the Potency result is “inactive”. In addition, in assay [6], the Potency is 0.211 µM (active). In assay [8], the call was inactive.
Turning to `C/C(=C\C(C)CC(C)CC(C)C)C1CC(=O)OC1=O` (stereo not given), the Potency entry in assay [1], in assay [2], in [3], in assay [4], in [7] and in [10] was “inactive” in each case. In assay [8], the molecule was classed as inactive.
With `CC(C)(C)c1cc(C=O)cc(C(C)(C)C)c1O`, the Potency result in assay [1], in assay [2], in [3], in [9], in assay [4] and in assay [5] was “inactive” throughout. Besides, the Potency entry in assay [10] is “inactive”. Also, in assay [8], the molecule was classed as inactive.
